Records with an inconclusive call do not appear. Activity calls are given as the source filed them. The calls were made as follows: active = hit-call score of the fitted dose curve at least 0.9, where 1 is the maximum; inconclusive = response in the unintended direction; inactive = score below 0.9.
test: ACEA_AR_agonist_AUC_viability: ACEA Biosciences xCELLigence Real-Time Cell Analysis on Androgen Receptor Agonism for Viability (AID 2283775);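 as to AC50: viability read 80 hours after compound addition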
Outline: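 Viability endpoint from xCELLigence impedance in 22Rv1 prostate cells at 80 h. Eight-point series, 100 uM maximum final.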

SMILES	outcome	AC50
CCOC(=O)CC	inactive	
CCCCCCC1(C)CCC(=O)O1 (stereo unspecified)		1.1 µM (active)
CCCc1ccc(OC)cc1	inactive	
NC(=O)c1ccccc1O	inactive	
CCCCCCCOC(=O)CCC	inactive	

test: ACEA_AR_antagonist_AUC_viability: ACEA Biosciences xCELLigence Real-Time Cell Analysis on Androgen Receptor Antagonism for Viability (AID 2283776);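 also: 22Rv1 human prostate cancer cells growing on impedance electrode plates; area under impedance growth curve at 80 h after dosing as viability; hits lower the growth signal relative to DMSO meaning cytotoxicity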
Outline: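 Real-time electrical impedance tracks 22Rv1 proliferation after continuous compound exposure (top 100 uM final, 1:4 steps, 8 concentrations). The 80 h area-under-curve serves as the cytotoxicity readout relative to DMSO.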

SMILES	outcome	AC50
CCO[Si](C)(OCC)OCC	inactive	
O=C(c1ccccc1)C1CCC1		0.391 µM (active)
O=C(O)CCCC[C@@H]1SC[C@@H]2NC(=O)N[C@@H]21	inactive	
CCOC(=O)CC	inactive	
CCCCCCCC/C=C\CCCCCCCC(=O)O	inactive	
CCCCC(CC)CCC(CC(C)C)OS(=O)(=O)O (stereo unspecified)	inactive	
C=C[Si](C)(C)O[Si](C)(C)C=C	inactive	
O=C(C(Cl)Cl)N1CCOC12CCCCC2		11 µM (active)
CCCCCCCCCCOS(=O)(=O)O	inactive	
CCCCCCC1(C)CCC(=O)O1 (stereo unspecified)	inactive	
OC1CCCCCCCCCCC1	inactive	
CC(C)=CCC[C@H](C)CCO	inactive	
CC(=O)OC(C)C	inactive	
Cc1cc(C)c(C(=O)O)c(C)c1	inactive	
c1c[nH]cn1	inactive	
CC1=NN(c2cc(S(=O)(=O)O)ccc2Cl)C(=O)C1N=Nc1ccccc1 (stereo unspecified)	inactive	

SMILES	outcome	AC50
NC(=O)N=NC(N)=O		4.59 µM (active)
CC=C1CC2C=CC1C2 (stereo unspecified)	inactive	
CCCc1ccc(OC)cc1	inactive	
CC(=O)[C@H]1[C@H](C#N)C[C@H]2[C@@H]3CC=C4C[C@@H](O)CC[C@]4(C)[C@H]3CC[C@@]21C	inactive	
CCCCCCCC[N+](C)(CCCCCCCC)CCCCCCCC		0.925 µM (active)
CCCCCCCCO[C@@H]1O[C@H](CO)[C@@H](O)[C@H](O)[C@H]1O	inactive	
CCCCCc1ccc(Cl)cc1	inactive	
CC(C)c1ccc2cc(C(C)C)ccc2c1	inactive	
C1=Cc2ccccc2C1	inactive	
CC1=CC[C@H]2C[C@@H]1C2(C)C	inactive	
O=c1cc(-c2ccccc2)oc2ccccc12	inactive	
OC1CCCC1		0.475 µM (active)
CCCCCCCOC(=O)CCC	inactive	
Cn1c([N+](=O)[O-])cnc1COC(N)=O	inactive	
CC(C)(C)c1ccc(OC(=O)c2ccccc2O)cc1		0.0777 µM (active)
